From PubChem BioAssay AID743269 (The Scripps Research Institute Molecular Screening Center, 2014)
Where “and” joins values, the source holds several entries; their conditions need not be identical. Identical values can stand only once. About 2,400 (0.65%) of roughly 370,000 compounds were called active.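 Rule for the calls: active = inhibition above the screen-wide mean plus 3 SD (cut at about 13% in these data); inactive = the rest.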 Many of the other results were omitted from the sample, so actives are more common in it than they were. Where a structure was tested more than once in an assay, its records may differ in their call.

These compounds were tested on HIV-1 integrase (with human LEDGF/p75) (assay: blockers of LEDGF/p75-dependent integrase strand transfer – biochemical, TR-FRET, high throughput, primary screen (AID 743269;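 note: signal is the Cy5 over europium emission ratio at 671 and 618 nm; 0% = plate median of compound wells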)). Conditions: TR-FRET IN-LEDGF/p75 DNA integration, Eu/Cy5; at 3.7 µM; stronger effect = higher value.

Row | Structure (SMILES) | inhibition
1 | Cc1sc2nc(SCC(N)=O)n(C)c(=O)c2c1C | 1.58% (inactive)
2 | Cc1cccc(C(=O)Nc2c(-c3ccc(F)cc3)nc3ncccn23)c1 | 1.19% (inactive)
3 | O=C(N1CCOCC1)N1CC[C@H]2[C@H](CCCN2Cc2ccc(F)cc2)C1 | 3% (inactive)
4 | O=C(CNS(=O)(=O)c1ccccc1F)N1CCN(c2ccccn2)CC1 | -3.63% (inactive)
5 | CN[C@H]1C[C@H]2c3cc(N4CCOCC4)ccc3CCN2C[C@H]1[C@H](C)O | 3.07% (inactive)
6 | Oc1ccc(N=Cc2sc3ccccc3c2Cl)cc1 | 27.5% (active)
7 | COc1ccc(C2CC(c3cccs3)=NN2C(=O)COC(=O)c2cc3ccccc3cc2O)cc1OC (configuration not stated) | 23% (active)
8 | C[C@H](C(=O)N(C)c1ccccc1)[C@@H](O)c1ccc2ccccc2c1 | -3.07% (inactive)
9 | COc1ccc(-n2c(SCC(=O)Nc3ccc4cn[nH]c4c3)nnc2-c2cccnc2)cc1 | -0.62% (inactive)
10 | CC(CN1CCOCC1)OC(=O)c1ccc(C(C)(C)C)cc1 (configuration not stated) | 2.54% (inactive)
11 | Cc1ccc(-n2c(SCC(=O)Nc3ccc(S(=O)(=O)Nc4nccs4)cc3)nnc2-c2cccnc2)cc1 | 8.17% (inactive)
12 | COc1ccc(S(=O)(=O)N2CCCCC2)cc1C(=O)NC1CCS(=O)(=O)C1 (configuration not stated) | 19.8% (active)
13 | CCCCCCCCNS(=O)(=O)/C=C/c1cc(C)ccc1CNC(=O)OC(C)(C)C | -0.25% (inactive)
14 | Cc1cc([N+](=O)[O-])c(NC2CCCCC2)c([N+](=O)[O-])c1 | 0.17% (inactive)
15 | COc1cccc(C2CC(c3cccs3)=NN2C(=O)CSC2=NCCS2)c1OC (configuration not stated) | -1.38% (inactive)
16 | CN(Cc1ccc(F)cc1)C(=O)CN1C(=O)c2ccccc2S1(=O)=O | 18% (active)
17 | CCOC(=O)CN1C(=O)C(O)(CC(=O)c2ccccn2)c2ccccc21 (configuration not stated) | 3.17% (inactive)
18 | Cc1cc2c(c(=O)n1Cc1ccco1)C(c1ccccc1)C(C#N)=C(N)O2 (configuration not stated) | 42.2% (active)
19 | Cc1ccccc1NC(=O)COC(=O)c1ccc(Sc2ncn[nH]2)c([N+](=O)[O-])c1 | -3.54% (inactive)
20 | Cc1c(Cl)c([N+](=O)[O-])nn1Cc1ccc(C(=O)N/N=C\c2cc(Cl)ccc2O)o1 | -2.68% (inactive)
21 | COc1ccc(NC(=O)C(NC(C)=O)C(=O)NCc2ccccc2Cl)cc1 (configuration not stated) | 41.8% (active)
22 | O=C(Cn1c(=O)n(Cc2ccco2)c(=O)c2ccccc21)NCC1CCCO1 (configuration not stated) | 2.8% (inactive)
23 | Cc1ccc(CSc2nnc(SCC(=O)NN=Cc3cc(Br)ccc3F)s2)cc1 | 3.4% (inactive)
24 | CCC(=O)OCCCN1C(=O)CCC12CCC(c1ccccc1)CC2 (configuration not stated) | 2.48% (inactive)

Row | Structure (SMILES) | inhibition
25 | COC(=O)[C@H](C(C)C)N1CCc2nnn(Cc3ccc(C)cc3)c2-c2ccccc2S1(=O)=O | 0.15% (inactive)
26 | O=C(CSc1nnc2c(n1)[nH]c1ccccc12)NC1CCCCC1 | 4.55% (inactive)
27 | O=C(c1cccc(C(F)(F)F)c1)N1CC[C@H]2[C@H](CCCN2Cc2cc(F)cc(F)c2)C1 | 86.5% (active)
28 | O=S1(=O)c2c(cccc2N2CCSCC2)Oc2ccccc2CN1Cc1cn(Cc2ccc(F)cc2)nn1 | -4.35% (inactive)
29 | Cn1c(-c2ccc(F)cc2)cnc1SCC(=O)NNC(=O)Cc1ccccc1 | -1.96% (inactive)
30 | CCOc1ccc(-n2c(SCC(=O)Nc3cc(C)c(NC(=O)c4ccccc4)cc3OC)nnc2-c2cccc(Cl)c2)cc1 | -4.78% (inactive)
31 | CCOC(=O)c1ccc(NC(=O)c2c(N)n(C)c(=O)[nH]c2=O)cc1 | -0.3% (inactive)
32 | COc1cccc(/C=C2\CC3(OC(C)=O)CCCN2C3)c1 (configuration not stated) | -3.9% (inactive)
33 | COc1ccccc1CCNC(=O)C1CCN(c2nc(C)cc(C)n2)CC1 | -0.51% (inactive)
34 | CC1(C(=O)NS(=O)(=O)c2ccccc2)CCN1C(=O)Cc1ccc(-c2ccccc2)cc1 (configuration not stated) | 19.2% (active)
35 | C=CC1=C(C(=O)O)N2C(=O)[C@@H](NC(=O)/C(=N/OCC(=O)O)c3csc(N)n3)[C@H]2SC1 | 63.4% (active)
36 | CO/N=C(\C(=O)N[C@@H]1C(=O)N2C(C(=O)O)=C(COC(C)=O)CS[C@H]12)c1csc(N)n1 (stereo in doubt) | 14.1% (active) and 6.2% (inactive) and 17.6% (active)
37 | O=C(NC1CCCCN(Cc2ccc(Cl)cc2)C1=O)c1ccc(Br)cc1 (configuration not stated) | 2.38% (inactive)
38 | O=S(=O)(Cc1noc(-c2ccc(OC(F)(F)F)cc2)n1)c1ccc(F)cc1 | 0.93% (inactive)
39 | CCC[C@H]1C(=O)CC[C@@]23CCCN2C(=O)CCC[C@@H]13 | 0.78% (inactive)
40 | OC(c1ccccc1)C(CN1CCOCC1)c1ccccc1 (configuration not stated) | 2.05% (inactive)
41 | Cc1cc(NS(=O)(=O)c2ccc(NC(=O)CSc3nnc(SCc4ccc(F)cc4)s3)cc2)nc(C)n1 | -3.91% (inactive)
42 | COC(=O)/C(C#N)=C/c1occc1C | 1.63% (inactive)
43 | COc1ccc(C#CCNCc2ccc(OC)cc2OC)cc1 | -3.69% (inactive)
44 | COC(=O)[C@]12C[C@H](CC(=O)N3CCN(C(=O)C4CC4)CC3)C(=O)N(CCC3=CCCCC3)C1=C[C@H](C(C)C)O[C@@H]2C1CC1 | -2.49% (inactive)
45 | COC(=O)C1=C(C)N(C)C(=O)NC1c1ccc([N+](=O)[O-])o1 (configuration not stated) | 46.5% (active)
46 | COc1ccc2c(C(C)c3ccc(N)cc3)cn(C)c2c1 (configuration not stated) | 3.86% (inactive)
47 | CCCC(C(=O)OCCN(CC)CC)(c1ccccc1)c1ccccc1 | -3.9% (inactive)
